Screening data as filed in PubChem BioAssay.
Rows were chosen to be rich in hits. Some 1.1% of all compounds tested hit in one or more screens of this group.
NCOA2 inhibitor – human SRC2 (NCOA2) inhibition. HEK293 GAL4-SRC2 luciferase reporter, luminescence. inhibition, % at 9 µM. 370,000 compounds, 0.17% hits. AID 651957;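 active = inhibition above the mean inhibition of all tested compounds plus 3 SD, set per campaign, cut at about 52% in these data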;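 also: 0% = DMSO treated cells and 100% = cells given Gossypol at 36 µM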
NR5A2 inv ag – inverse agonists of human LRH-1 (NR5A2); 360,000 compounds, 0.13% hits; inhibition, % at 3.6 µM; HEK293T StAR-luciferase reporter, LRH-1 transfected, 24 h;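 active = inhibition above the mean inhibition of all tested compounds plus 3 SD, cut at about 73% in these data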;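 also: 0% = DMSO wells and 100% = reporter-only cells lacking LRH-1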
SRC3 inh – inhibitors of human steroid receptor coactivator 3 (SRC3). HEK293 GAL4-SRC3 luciferase reporter, luminescence. inhibition, % at 3.6 µM. 360,000 compounds, 0.17% hits;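 active = inhibition above a per-campaign cutoff, the mean of all compounds plus 3 SD, cut at about 60% in these data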;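 also: 0% = DMSO-treated cells and 100% = gossypol-treated cells at 36 µM; higher means less SRC3-driven luciferase light from the GAL4 reporter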
Target sequence (Q9Y6Q9 whole entry, looked up, the tested form may be a part): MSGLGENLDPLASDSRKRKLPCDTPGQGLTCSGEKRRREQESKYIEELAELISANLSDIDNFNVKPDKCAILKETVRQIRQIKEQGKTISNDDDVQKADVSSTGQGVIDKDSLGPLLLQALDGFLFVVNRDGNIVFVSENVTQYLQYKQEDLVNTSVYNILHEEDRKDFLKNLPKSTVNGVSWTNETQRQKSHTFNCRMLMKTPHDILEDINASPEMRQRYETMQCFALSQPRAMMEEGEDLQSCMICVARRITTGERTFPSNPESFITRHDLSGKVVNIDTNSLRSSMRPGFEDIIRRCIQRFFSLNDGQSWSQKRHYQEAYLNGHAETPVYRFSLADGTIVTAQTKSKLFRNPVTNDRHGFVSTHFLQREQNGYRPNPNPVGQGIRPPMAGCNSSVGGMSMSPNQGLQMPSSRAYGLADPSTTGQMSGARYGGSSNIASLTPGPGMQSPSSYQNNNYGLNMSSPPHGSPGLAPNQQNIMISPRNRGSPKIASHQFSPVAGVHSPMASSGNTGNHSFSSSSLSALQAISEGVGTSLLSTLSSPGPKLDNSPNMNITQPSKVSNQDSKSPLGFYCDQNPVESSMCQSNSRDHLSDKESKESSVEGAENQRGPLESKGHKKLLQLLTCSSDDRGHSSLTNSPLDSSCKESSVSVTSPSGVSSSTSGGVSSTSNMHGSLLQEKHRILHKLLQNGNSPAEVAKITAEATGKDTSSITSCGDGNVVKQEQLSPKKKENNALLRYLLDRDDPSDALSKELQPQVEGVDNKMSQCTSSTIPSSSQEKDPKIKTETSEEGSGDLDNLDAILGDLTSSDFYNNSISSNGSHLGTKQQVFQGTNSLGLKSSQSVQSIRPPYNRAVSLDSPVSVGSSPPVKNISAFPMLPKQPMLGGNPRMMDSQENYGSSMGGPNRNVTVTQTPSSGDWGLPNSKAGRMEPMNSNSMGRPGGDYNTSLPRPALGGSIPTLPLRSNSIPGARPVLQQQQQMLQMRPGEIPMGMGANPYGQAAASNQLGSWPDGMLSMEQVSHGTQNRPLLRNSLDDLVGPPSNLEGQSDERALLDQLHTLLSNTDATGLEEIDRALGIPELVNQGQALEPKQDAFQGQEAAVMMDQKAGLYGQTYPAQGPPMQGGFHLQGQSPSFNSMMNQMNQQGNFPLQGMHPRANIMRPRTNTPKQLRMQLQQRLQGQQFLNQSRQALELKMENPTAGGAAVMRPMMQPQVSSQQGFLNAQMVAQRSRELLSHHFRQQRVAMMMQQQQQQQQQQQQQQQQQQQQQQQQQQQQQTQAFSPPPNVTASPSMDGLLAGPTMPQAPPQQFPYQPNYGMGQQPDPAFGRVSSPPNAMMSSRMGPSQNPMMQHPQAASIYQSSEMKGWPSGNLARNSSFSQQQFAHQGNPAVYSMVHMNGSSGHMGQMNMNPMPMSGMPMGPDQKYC
NCOA1 inh – inhibits human SRC1 coactivator | Q15788 | HEK293 GAL4-SRC1 luciferase reporter, luminescence | inhibition, % at 3.6 µM | 360,000 compounds, 0.12% hits | AID 588354;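 active = inhibition above the campaign mean plus 3 SD, with each screening campaign given its own cutoff, cut at about 60% in these data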;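 also: 0% = DMSO treated cells and 100% = gossypol at 36 µM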
Shn3 inh set2 – reduces Shn3 3'UTR luciferase signal in osteoblasts. Clone20 osteoblast Shn3 3'UTR firefly luciferase, 24 h. inhibition, % at 12.5 µM. 360,000 compounds, 0.52% hits. AID 588674;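 active = mean inhibition of at least 75% with every replicate also reaching 75%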;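 also: 0% = median of neutral control wells and 100% = pilot-screen positive control compound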
Gli-Sufu block – blocks Gli-Sufu signaling in a luciferase reporter; Sufu-KO-LIGHT fibroblasts, Gli luciferase reporter luminescence; inhibition, % at 5 µM; 340,000 compounds, 0.74% hits; AID 588413;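 active = inhibition above about 55%, limit read from the data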;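 also: 0% = DMSO-treated cells and 100% = wells with medium but no cells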
Gli antag conf – Gli-SUFU antagonism confirmation, single concentration. shares compounds with Gli-Sufu block. Sufu-KO-LIGHT cells, Gli luciferase reporter, luminescence. inhibition, % at 5 µM. 2,500 compounds, 40% hits;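 active = mean inhibition at 5 µM reaching about 45%, limit read from the data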;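 also: plate controls were DMSO-treated cells for no effect and wells lacking cells for full effect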
SufuKO cytotox – counter-screen for Gli-SUFU antagonists: cytotoxicity; AID 651994; shares compounds with Gli-Sufu block; cytotoxicity, % at 5 µM; Sufu-KO-LIGHT cells cytotoxicity, ATP luminescence; 2,500 compounds, 32% hits;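 active = mean cytotoxicity at 5 µM above about 25%, limit read from the data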;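 also: cells exposed to compound overnight for roughly 16 to 18 hours; plate controls were DMSO wells with cells for no effect and medium without cells for full effect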
Wnt3a counter – inhibits Wnt3a reporter, counter-screen for Gli-SUFU antagonists | shares compounds with Gli-Sufu block | Wnt-LIGHT cells, Wnt3a-driven luciferase reporter, luminescence | inhibition, % at 6.25 µM | 2,500 compounds, 20% hits | AID 651995;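 active = mean inhibition above about 25%, limit read from the data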
* hit, by the source's call; . = no result given.

SMILES	NCOA2 inhibitor	NR5A2 inv ag	SRC3 inh	NCOA1 inh	Shn3 inh set2	Gli-Sufu block	Gli antag conf	SufuKO cytotox	Wnt3a counter
CC(C)n1nnnc1C1(C)CCSCC(=O)N1Cc1cccc(C(F)(F)F)c1 (stereo unspecified)	7	.	.	.	.	.	.	.	.
CN(C)S(=O)(=O)c1ccc(S(=O)(=O)N2CCCC(C(=O)NC3CC3)C2)cc1 (stereo unspecified)	13	-14	-9	0	29	8	.	.	.
N=c1c(-c2nc3ccccc3[nH]2)cc(C(=O)c2ccco2)nn1-c1ccccc1	-1	4	0	-5	-1	62*	35	6	-118
CCS(=O)(=O)c1ncc(Cl)c(C(=O)Nc2ccc(C)cc2)n1	42	-16	-66	-100	82	22	.	.	.
O=C(C[n+]1ccccc1)c1ccc(-c2ccccc2)cc1	-2	2	7	-16	-30	11	.	.	.
COC(=O)c1cc(-c2ccc(-c3ccccc3)c(F)c2)c(=O)n2c1CCC2	-13	.	.	.	.	.	.	.	.
O=C(c1ccccc1)c1ccc(OCCOCCN2CCN(Cc3ccccc3)CC2)cc1	16	29	10	9	70	68*	20	11	-38
O=C(NCCc1ccccc1)OCc1cn(-c2cccc(F)c2F)nn1	12	.	.	.	.	.	.	.	.
COc1ccc(CN2CCN(C(=O)CC(C)C)CC2)c(OC)c1OC	-7	-2	11	1	13	9	.	.	.
CCCCOC(=O)NC1CCc2cc(OC)c(OC)c(OC)c2-c2ccc(SC)c(=O)cc21 (stereo unspecified)	9	28	13	-4	-1	64*	54*	64*	0
CCN(CC)CCN(C(=O)c1cc2ccccc2cc1OC)c1nc2ccc(F)cc2s1	-3	1	4	-15	-17	51	28	-2	-35
C(#Cc1ccccc1)C[N+]1(CC#Cc2ccccc2)CCCC1	9	7	15	20	73	76*	75*	18	6
COc1ccc(CNCc2cc(OC)ccc2OC)cc1	21	18	-6	0	20	20	.	.	.
CC(C)C[C@H]1COc2cccc(F)c2S(=O)(=O)N1Cc1cn(Cc2ccc(Cl)cc2)nn1	-5	.	.	.	.	.	.	.	.
COc1ccc(N2C(=O)CC(Cc3ccccc3)C2=O)cc1 (stereo unspecified)	-7	5	-1	-2	-5	2	.	.	.
Cc1ccc(S(=O)(=O)N(CC(=O)NCCSc2ccccn2)c2cc(C)cc(C)c2)cc1	-1	-8	8	-21	21	51	25	6	-8
CCOC(=O)C1(CCOc2ccccc2)CCN(Cc2cccc(-n3cccn3)c2)CC1	23	7	12	-14	15	52	35	8	-62
Cc1ncoc1C(=O)N1CCCC(C(=O)c2cccc3ccccc23)C1 (stereo unspecified)	5	-12	17	-28	-3	6	.	.	.
CCOc1ccc(-c2nc(CSCC(=O)NCC3CCCO3)c(C)o2)cc1 (stereo unspecified)	-9	6	-4	-5	28	89*	89*	8	25
COc1ccc(Nc2nc(N3CCCCC3)c3ccccc3n2)cc1	13	10	5	12	83	58*	49*	39*	-24
COc1ccc(C(=O)N/C(=C\c2cn(C)c3ccccc23)C(=O)NCCN2CCOCC2)cc1OC	-20	-3	13	-14	-5	40	.	.	.
Cc1ccc(-n2c(SCC(=O)N/N=C/C=C\c3ccccc3[N+](=O)[O-])nnc2-c2ccccc2)cc1	6	.	.	.	.	.	.	.	.
COc1ccc(S(=O)(=O)N2CCCC(C(=O)N3CCOCC3)C2)cc1C (stereo unspecified)	11	7	13	-5	3	99*	25	17	3
COc1ccc(C2C(C(=O)Nc3ccc(Cl)cc3)CCC(=O)N2c2ccc(OC)cc2)cc1 (stereo unspecified)	-6	.	.	.	.	.	.	.	.
CN1[C@H](Cc2ccccc2)COc2cccc(F)c2S1(=O)=O	12	.	.	.	.	.	.	.	.
SMILES	NCOA2 inhibitor	NR5A2 inv ag	SRC3 inh	NCOA1 inh	Shn3 inh set2	Gli-Sufu block	Gli antag conf	SufuKO cytotox	Wnt3a counter
O=C(COC(=O)CSc1ccc(F)cc1)NCC1CCCCC1	3	-6	0	-7	-3	95*	30	16	-6
CCOC(=O)N1CCC(N(C(=O)Nc2ccc(Cl)c(Cl)c2)C(C)CC)CC1 (stereo unspecified)	-5	3	24	-16	14	65*	31	20	-37
C=CCNc1nc2c(c(=O)n(C)c(=O)n2C)n1CCCCCC	4	46	27	13	88*	69*	75*	36*	40*
CCOC(=O)N1CCN(C(=O)Cn2ncc3ccccc32)CC1	-19	11	-16	-2	3	1	.	.	.
O=C(O)[C@H]1CCC(=O)N1Cc1ccco1	15	11	13	-1	-4	3	.	.	.
COc1ccc(S[C@]2(C(=O)N(C)C)CC(=O)N(c3ccccc3)[C@@H]2c2ccc(OC)cc2)cc1	8	.	.	.	.	.	.	.	.
C[C@H](NC(=O)[C@@H]1CCC(=O)N1Cc1ccco1)c1ccccc1	-1	7	1	1	-22	68*	12	-9	-3
CCOc1ccc(N(CC(=O)NC2CCC(C)CC2)S(=O)(=O)c2c(C)noc2C)cc1 (stereo unspecified)	-8	8	3	5	-2	8	.	.	.
CCOC(=O)C(=O)NCC(c1cccs1)S(=O)(=O)c1ccc(Cl)cc1 (stereo unspecified)	-10	0	7	-2	-14	55	32	15	21
Cc1cc(/C=N/n2cnnc2)c(C)n1-c1ccc(OCc2ccccc2F)cc1	-10	-70	-18	-49	62	60*	68*	27*	27*
O=C(Nc1ccc(S(=O)(=O)N2CCOCC2)cc1)c1ccc([N+](=O)[O-])o1	-7	45	5	-16	27	4	.	.	.
C#CC[N+](C)(C)CCCCCCCCCC	33	26	41	41	43	56*	58*	37*	48*
COc1ccc(S(=O)(=O)N2CCCC(C(=O)N3CCOCC3)C2)cc1Cl (stereo unspecified)	7	-4	-4	-15	11	-5	.	.	.
COC(=O)c1[nH]c2cc(OC)ccc2c1NC(=O)CN1CCC(C(N)=O)(N2CCCCC2)CC1	-1	1	-33	-1	-59	75*	24	7	-1
COc1ccc(CSc2nnc(SCc3ccccc3)s2)cc1	-8	.	.	.	.	.	.	.	.
CC(C)(C)C(=O)Nc1ccc(N=Nc2ccccc2)cc1	46	38	51	52	39	64*	54*	60*	82*
CCN1CCN(CC(=O)N2N=C(c3cccs3)CC2c2ccc(OC)c(OC)c2)C(=O)C1=O (stereo unspecified)	14	3	25	10	-6	-5	.	.	.
Cc1ccc2c(c1)C(CS(=O)(=O)NCc1ccccc1)NC2 (stereo unspecified)	-1	.	.	.	.	.	.	.	.
CC(C)CN1C(=O)[C@]2(CC(=O)N(C)C2c2ccccc2)c2cc(-n3cc(-c4ccccc4)nn3)ccc21 (stereo partly specified)	15	.	.	.	.	.	.	.	.
C[C@@H](CCCCC1(C)OCCO1)CCC(=O)N(c1ccccc1)c1ccccc1	9	.	.	.	.	.	.	.	.
